Source: PubChem BioAssay (Tox21)
Inconclusive results are not listed. Activity calls are given as the source filed them. Unless noted, calls follow the shape of the dose curve; as a rule, active = well fitted curve in the direction sought with a large enough effect in the repeat runs; inconclusive = weak or mixed curves; inactive = no such curve, though single readings can be large; an effect the other way counts as inactive or inconclusive.

Legend:
[1] = qHTS assay for small molecule agonists of the p53 signaling pathway (AID 651631; calls by dose curve; also: nearly all actives have a fitted effect of over 15% in size; also: potency is read from the fitted curve at half-maximal effect)
Summary of the method: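 HCT-116 cells carrying a stable p53 response element–beta-lactamase reporter were plated, rested 5 h at 37 °C, then exposed to compound in DMSO for 16 h at 37 °C; reporter activity was read as FRET substrate fluorescence after 2 h at room temperature.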

[2] = qHTS assay for small molecule agonists of the p53 signaling pathway - cell viability (AID 651633; calls by dose curve; also: series mostly up to about 83 µM; nearly all actives have a fitted effect of over 30% in size)
Summary of the method: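 Viability counter-read: CellTiter-Glo luminescence (30 min, room temperature) in the same p53RE-bla plates. These plates had been exposed to compounds for 16 h at 37 C.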

[3] = qHTS assay for small molecules that induce genotoxicity in human embryonic kidney cells expressing luciferase-tagged ATAD5 - cell viability (AID 651634; calls by dose curve; also: nearly all actives have a fitted effect of over 25% in size)
Summary of the method: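 Here HEK293T cells with the ATAD5 luciferase reporter are incubated with test compounds for 15.5 hr, and cytotoxicity is then gauged by measuring protease activity in live cells using fluorescence.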

[4] = qHTS assay for small molecule disruptors of the mitochondrial membrane potential - cell viability (AID 720634; calls by dose curve;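 also: human HepG2 liver cancer cells; series mostly up to about 83 µM; nearly all actives have a fitted effect of over 20% in size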)
Summary of the method: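 Viability of HepG2 cells is scored from ATP content by luminescence; cells are exposed to compound for 1 hr at 37 C and 5% CO2, then dosed with m-MPI dye before the CellTiter-Glo reagent.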

[5] = qHTS assay to test for compound auto fluorescence at 590 nm (red) in HepG2 cells (AID 720674)
Summary of the method: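 We screened compounds on adherent HepG2 cells, incubating them for an hour at 37 C in 5% CO2 before reading emission at 590 nm under 540 nm excitation; values reflect equivalence to Rose Bengal sodium fluorescence.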

[6] = qHTS assay to test for compound auto fluorescence at 535 nm (green) in HepG2 cells (AID 720675)
[7] = qHTS assay to test for compound auto fluorescence at 460 nm (blue) in HEK293 cells (AID 720678)
Summary of the method: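 After cell attachment (4-5 hr, 37C), compounds were pinned onto HEK293 monolayers in 10% dialyzed FBS medium. The blue channel (405/460 nm) was read following overnight culture. Equivalency was calculated against triamterene.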

[8] = qHTS assay to test for compound auto fluorescence at 590 nm (red) in HEK293 cells (AID 720679)
Summary of the method: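 Plates of HEK293 cells (10% dialyzed FBS) are treated with 23 nL compound or DMSO vehicle after a 4-5 hr attachment period, incubated overnight at 37C, and read for red fluorescence at 540/590nm.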

[9] = qHTS assay to test for compound auto fluorescence at 535 nm (green) in HEK293 cells (AID 720680)
[10] = qHTS assay to test for compound auto fluorescence at 460 nm (blue) in HEK293 cell free culture (AID 720681)
Summary of the method: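 Blue fluorescence (Ex 405/Em 460 nm, triamterene-equivalent) was read immediately after pin transfer of compound or DMSO into medium (DMEM, 10% FBS) without cells.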

[11] = qHTS assay to test for compound auto fluorescence at 535 nm (green) in HEK293 cell free culture (AID 720682)
Summary of the method: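 Read-out: 485/535 nm fluorescence intensity, calibrated against fluorescein. Medium only (DMEM + 10% FBS, no cells); test compound or DMSO vehicle added by pintool before plate reading.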

[12] = qHTS assay to test for compound auto fluorescence at 590 nm (red) in HEK293 cell free culture (AID 720683)
Summary of the method: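 Red-channel autofluorescence of compounds in culture medium (DMEM, 10% FBS), no cells, measured at 540/590 nm. Rose Bengal sodium is the reference fluorophore for equivalence.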

[13] = qHTS assay to test for compound auto fluorescence at 590 nm (red) in HepG2 cell free culture (AID 720684)
Summary of the method: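 No cells present: MEM + 10% FBS only. Compound pinned in, red label read (540/590 nm). Activity = fluorescence equivalent to Rose Bengal sodium.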

[14] = qHTS assay to test for compound auto fluorescence at 460 nm (blue) in HepG2 cell free culture (AID 720685)
Summary of the method: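 Cell-free plates of MEM plus 10% FBS received 23 nL compound or DMSO vehicle; blue-channel (405/460 nm) intensity scored against triamterene as reference fluorophore.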

[15] = qHTS assay to test for compound auto fluorescence at 535 nm (green) in HepG2 cell free culture (AID 720686)
[16] = qHTS assay to test for compound auto fluorescence at 460 nm (blue) in HepG2 cells (AID 720687)
Summary of the method: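 Blue-channel autofluorescence (Ex/Em 405/460 nm, triamterene-equivalent) was measured after 1 hr compound exposure at 37 C, 5% CO2. Cells were HepG2, plated overnight at 37 C in MEM plus 10% FBS.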

[17] = target: Glucocorticoid receptor (Homo sapiens) (UniProt P04150); assay: qHTS assay to identify small molecule agonists of the glucocorticoid receptor (GR) signaling pathway (AID 720691; active = well fitted activation curve with a large enough effect in the signal ratio in the repeat runs, not every such curve was filed as active; the % refers to the signal ratio)
Sequence of Glucocorticoid receptor (Homo sapiens) (P04150 whole entry, looked up): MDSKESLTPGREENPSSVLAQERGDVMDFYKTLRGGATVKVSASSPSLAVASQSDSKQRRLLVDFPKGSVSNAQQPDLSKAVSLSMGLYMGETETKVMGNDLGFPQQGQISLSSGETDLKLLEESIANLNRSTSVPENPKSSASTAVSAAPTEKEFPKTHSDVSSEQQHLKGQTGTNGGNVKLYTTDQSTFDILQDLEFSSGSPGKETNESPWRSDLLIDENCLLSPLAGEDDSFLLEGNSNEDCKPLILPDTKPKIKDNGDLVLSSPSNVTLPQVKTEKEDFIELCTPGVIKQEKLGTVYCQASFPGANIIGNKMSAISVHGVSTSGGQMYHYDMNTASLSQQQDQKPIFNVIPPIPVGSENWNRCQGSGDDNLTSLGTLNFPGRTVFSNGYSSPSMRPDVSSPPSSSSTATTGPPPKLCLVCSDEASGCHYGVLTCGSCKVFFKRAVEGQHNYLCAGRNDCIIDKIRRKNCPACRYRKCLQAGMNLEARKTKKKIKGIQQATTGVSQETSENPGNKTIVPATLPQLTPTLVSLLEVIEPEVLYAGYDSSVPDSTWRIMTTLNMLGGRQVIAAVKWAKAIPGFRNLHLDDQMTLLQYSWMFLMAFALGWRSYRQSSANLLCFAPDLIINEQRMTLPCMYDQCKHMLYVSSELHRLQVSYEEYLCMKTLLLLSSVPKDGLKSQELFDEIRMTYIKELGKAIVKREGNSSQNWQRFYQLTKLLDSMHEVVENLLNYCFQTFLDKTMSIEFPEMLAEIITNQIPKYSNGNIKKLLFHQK
Summary of the method: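 Compounds in DMSO, alongside positive controls, were added to GR-bla HeLa reporter cells and incubated 18 h at 37 C; GRE-driven beta-lactamase was detected by fluorescence after 2 h with FRET substrate at room temperature.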

[18] = qHTS assay for small molecule disruptors of the mitochondrial membrane potential (AID 720635)
Summary of the method: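 Mitochondrial membrane potential tracked with Mito-MPS dye, red aggregates (ex 540/em 590 nm) against green monomers (ex 490/em 535 nm). Compound treatment 1 hr at 37C, dye 30 min in HepG2.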

[19] = target: Glucocorticoid receptor (Homo sapiens) (UniProt P04150); assay: qHTS assay to identify small molecule antagonists of the glucocorticoid receptor (GR) signaling pathway (AID 720692; active = well fitted inhibition curve with a large enough effect in the signal ratio in the repeat runs, not every such curve was filed as active; the % refers to the signal ratio; also: potency is read from the fitted curve at half-maximal effect)
Summary of the method: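 In a 1536-well cell format, compounds were added 4 h after seeding GR-bla HeLa cells, together with dexamethasone at 5 nM final; reporter activity was measured by FRET-substrate fluorescence following 18 h at 37 C.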
% is scaled to controls: 0 for no effect and ±100 for the full control effect.

C=CCOC(C)=O
inactive: Potency [1] | Potency [2] | Potency [3] | Potency [4] | outcome [5] | outcome [6] | outcome [7] | outcome [8] | outcome [9] | outcome [10] | outcome [11] | outcome [12] | outcome [13] | outcome [14] | outcome [15] | outcome [16] | outcome [17]

CO[C@@H]1[C@H](OC(=O)NC(=O)CCl)CC[C@]2(CO2)[C@H]1[C@@]1(C)O[C@@H]1CC=C(C)C
inactive: Potency [2] | Potency [4] | Potency [18] | fluorescence, relative to Rose Bengal [5] -0.229% [at 18.6 µM] | fluorescence, % of triamterene [7] 0.0741% [at 18.6 µM] | fluorescence, % of fluorescent control [8] 0.143% [at 18.6 µM] | fluorescence, % of fluorescein [9] -0.127% [at 18.6 µM] | fluorescence, % of fluorescent control [10] -0.0636% [at 18.6 µM] | activity change [11] 0.201% [at 18.6 µM] | fluorescence, % of fluorescent control [12] -0.369% [at 18.6 µM] | fluorescence, % of Rose Bengal [13] -0.153% [at 18.6 µM] | fluorescence, % of fluorescent control [14] -0.133% [at 18.6 µM] | fluorescence, % of fluorescein control [15] -0.0091% [at 18.6 µM] | fluorescence, % of fluorescent control [16] 0.154% [at 18.6 µM]
active: Potency [1] 18.8 µM

Cc1ccc(N)cc1C
inactive: Potency [1] | Potency [2] | Potency [3] | Potency [4] | outcome [5] | outcome [6] | outcome [7] | outcome [8] | outcome [9] | outcome [10] | outcome [11] | outcome [12] | outcome [13] | outcome [14] | outcome [15] | outcome [16]

ClCc1ccccc1
inactive: Potency [1] | Potency [2] | Potency [3] | Potency [4] | Potency [18] | outcome [5] | outcome [6] | outcome [7] | outcome [8] | outcome [9] | outcome [10] | outcome [11] | outcome [12] | outcome [13] | outcome [14] | outcome [15] | outcome [16]

CCCCCCCCCC(=O)O[C@H]1CC[C@H]2[C@@H]3CCC4=CC(=O)CC[C@@H]4[C@H]3CC[C@]12C
inactive: Potency [1] | Potency [2] | Potency [3] | Potency [4] | Potency [18] | outcome [5] | outcome [6] | outcome [7] | outcome [8] | outcome [9] | outcome [10] | outcome [11] | outcome [12] | outcome [13] | outcome [14] | outcome [15] | outcome [16]
active: Potency [19] 9.52 µM

CC(C)(CCl)C(=O)Cl
inactive: Potency [1] | Potency [2] | Potency [3] | Potency [4] | outcome [5] | outcome [6] | outcome [7] | outcome [8] | outcome [9] | outcome [10] | outcome [11] | outcome [12] | outcome [13] | outcome [14] | outcome [16] | outcome [17] | Potency [19]

COC(=O)C(Cl)C(=O)OC
inactive: Potency [1] | Potency [2] | Potency [3] | Potency [4] | Potency [18] | outcome [5] | outcome [6] | outcome [7] | outcome [8] | outcome [9] | outcome [10] | outcome [11] | outcome [12] | outcome [13] | outcome [14] | outcome [15] | outcome [16] | outcome [17] | Potency [19]

CN1C[C@H](CNC(=O)OCc2ccccc2)C[C@@H]2c3cccc4c3c(cn4C)C[C@H]21
inactive: Potency [1] | Potency [3] | Potency [4] | outcome [5] | outcome [6] | outcome [7] | outcome [8] | outcome [9] | outcome [10] | outcome [11] | outcome [12] | outcome [13] | outcome [14] | outcome [15] | outcome [16] | outcome [17]
